Shn3 3UTR inh – reduction of Shn3 3'UTR firefly luciferase signal, primary screen, Schnurri-3 inhibitor project, cell-based, Clone20 osteoblasts, set 2 | Clone20 osteoblast Shn3 3'UTR firefly luciferase, 24 h | inhibition, % at 12.5 µM | actives 0.52% (n = 360,000);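 active = mean inhibition of at least 75% with every replicate also reaching 75%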;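 note: 0% = median of neutral control wells and 100% = pilot-screen positive control compound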
Jurkat NFkB inh – inhibitors of induced NF-kB luciferase reporter, primary screen, TCR NF-kB activation inhibitor project, cell-based, luminescence, uHTS. Jurkat, PMA/ionomycin-induced NF-kB luciferase reporter. inhibition, % at 4 µM. actives 0.53% (n = 330,000). AID 435003, 2010; in the data active = inhibition above about 50%
TAG inh – inhibitors of triacylglycerol accumulation, primary screen, cell-based, uHTS, fluorescence, H9c2; H9c2 cells, Nile Red lipid (TAG) fluorescence; cells loaded with 200 µM oleic acid; inhibition, % at 12.5 µM; actives 0.66% (n = 230,000);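 active = pattern-corrected inhibition of lipid staining of at least 50% with the nuclear-stain viability signal not falling by more than 50%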;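 note: 0% = DMSO wells and 100% = triacsin C control wells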
aSyn 5UTR inh – MLPCN primary screen, SNCA 5' untranslated region; AID 1813, 2009; inhibition, % (tested at 7.5 µM); alpha-synuclein 5'UTR reporter, inhibitor activity; actives 0.82% (n = 300,000); in the data active = inhibition above about 60%;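 note: H4 neuroglioblastoma cells stably carrying SNCA 5'UTR luciferase fusion; 0% = DMSO wells and 100% = positive control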
697 NFkB inh – inhibitors of PMA/ionomycin-induced NF-kB reporter, 697 cells, primary screen, B-cell NF-kB inhibitor project, cell-based, luminescence, uHTS. 697 B-cell NF-kB luciferase reporter, 16 h. inhibition, % at 4 µM. actives 0.33% (n = 330,000). AID 435022, 2010; in the data active = inhibition above about 35%
Gli-Sufu antag – Gli-Sufu pathway antagonists, primary screen, luciferase luminescence, Sufu-KO-LIGHT cells, uHTS. inhibition, % at 5 µM. Sufu-KO-LIGHT fibroblasts, Gli luciferase reporter luminescence. actives 0.74% (n = 340,000);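 active = inhibition above about 55%, limit read from the data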;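 note: 0% = DMSO-treated cells and 100% = wells with medium but no cells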
An asterisk follows results filed as active; ? = inconclusive; · = no result given. This is a sample that favours compounds with a hit; in the whole collection about 2.3% have one here.

SMILES	Shn3 3UTR inh	Jurkat NFkB inh	TAG inh	aSyn 5UTR inh	697 NFkB inh	Gli-Sufu antag
COC(=O)C1=C(C)N(Cc2ccccc2)C(=NCC(C)C)N[C@H]1c1ccccc1	·	5.6	·	-4.4	-8.9	35.2
O=C(Nc1ccc([N+](=O)[O-])cc1)Nc1nc(-c2ccc(Cl)s2)cs1	?	·	19.9	91.5*	·	60.5*
O=C(Nc1ccc2[nH]c(=O)[nH]c2c1)c1ccc([N+](=O)[O-])o1	15.6	2.1	53.1*	·	20.3	-3.6
CCCNC(=O)c1ccc2c(=O)c(O)c(-c3ccc(OC)cc3)[nH]c2c1	3.0	-0.1	-21.0	87.6*	-24.3	10.2
O=C(Nc1cccc(NC(=O)c2ccccc2Cl)c1)c1ccc([N+](=O)[O-])o1	44.6	6.6	·	85.8*	10.3	12.9
Cc1cc(=O)oc2cc(OCC(=O)Nc3nccs3)ccc12	-53.0	-107.9	·	-51.4	4.5	-62.9
CC(C)(C)C(=O)N1CCc2cc(-c3csc(N)n3)ccc21	44.2	-104.7	-13.2	65.6*	-142.0	-22.2
Oc1c(C(Nc2nccs2)c2ccc(C(F)(F)F)cc2)ccc2cccnc12 (stereo not drawn)	77.7	·	59.6*	55.1	·	29.1
Cc1cccc(C)c1NC(=O)CSc1nnc([C@@H]2CCCN2C(=O)OC(C)(C)C)o1	1.6	7.9	-5.6	0.5	22.3	-4.5
O=C(Nc1ccccc1[N+](=O)[O-])C1(c2ccccc2)CCOCC1	-24.2	6.1	-5.0	4.2	-1.1	5.2
COc1ccc2[nH]c(=O)c(CN(Cc3cccs3)S(=O)(=O)c3cccc4nsnc34)cc2c1	55.6	47.3	·	75.9*	19.3	7.5
COc1ccc(NC(=O)c2cc(C3CCCCN3S(=O)(=O)c3ccc(F)cc3F)on2)c(C)c1 (stereo not drawn)	12.8	·	23.1	·	·	·
COc1cccc(C(=O)NC(=O)Nc2cc(C)[nH]n2)c1	-83.2	-64.7	6.1	-139.9	-88.2	-50.6
c1ccc(Sc2ccccc2CN2CCCC2)cc1	0.9	-31.6	6.6	84.6*	-48.8	9.0
CCOc1cc(C)c(S(=O)(=O)Nc2ccc3cn[nH]c3c2)cc1C	87.1*	15.6	·	-73.7	-5.7	42.6
COc1cc(OC)c(OC)cc1/C=N/N(C)c1ccccc1	8.4	6.4	·	10.9	12.2	21.5
O=C(O)/C=C/c1ccc([N+](=O)[O-])o1	-15.0	4.5	7.2	10.4	8.3	2.6
O=C(/C=C/c1ccco1)Nc1nc(-c2ccccc2)cs1	-28.6	-52.5	·	-250.4	-75.1	-19.5
Cc1ccc2nc(CC(O)(c3ccccc3)c3ccccc3)ccc2c1	-0.5	·	-2.6	·	·	·
C=CCN1c2ccccc2[C@]23C[C@@H](C(=O)OC)N(C(=O)c4ccc(Br)cc4)C2=NC(C(=O)OC)=C(C(=O)OC)[C@H]13	41.2	-8.6	-7.1	2.2	-0.1	-2.6
C/C(=N\NC(=O)Cn1ccc(C(F)(F)F)n1)c1ccc2c(c1)OCO2	9.9	-8.4	-8.2	-1.4	1.3	-0.8
CCOc1ccc(C(=O)N[C@H](C(=O)Nc2cccc(S(=O)(=O)N3CCOCC3)c2)C(C)C)cc1	5.4	22.1	9.5	·	25.7	-0.3
COc1ccc(S(=O)(=O)N2CCCCCC2)cc1NC(C)C(=O)Nc1ccc(NC(C)=O)cc1 (stereo not drawn)	-6.8	·	-4.5	·	·	-0.5
CN(C)c1ccc(C=c2c3cc(O)ccc3n3c2cc(-c2ccccc2)[n+]3C)cc1	72.0	·	-38.4	·	·	71.8*
COc1ccccc1-c1sc2cc3c(cc2c1-c1ccc(OCCN2CCCCC2)cc1)OCO3	-12.6	1.1	62.7*	·	-21.6	29.1
SMILES	Shn3 3UTR inh	Jurkat NFkB inh	TAG inh	aSyn 5UTR inh	697 NFkB inh	Gli-Sufu antag
O=C1CC(C(=O)N2CCc3ccccc32)CN1c1ccc(F)cc1 (stereo not drawn)	-8.0	3.1	·	12.6	12.0	6.7
N#Cc1c([N+](=O)[O-])cc([N+](=O)[O-])cc1S(=O)(=O)Cc1ccccc1	95.0*	4.1	20.2	·	-20.5	0.5
CCOC(=O)C1=NN(C(=O)c2cccc(Br)c2)C(O)(C(C)(C)C)C1 (stereo not drawn)	·	18.0	·	104.7*	3.4	·
Cc1nc(N2CCN(C(=O)c3ccco3)CC2)c2c3c(sc2n1)CC(C)CC3 (stereo not drawn)	91.7*	-11.0	16.4	-16.4	-13.5	79.2*
C=C[C@@]1(C)CC(=O)[C@]2(O)[C@@]3(C)[C@@H](O)CCC(C)(C)[C@@H]3[C@H](OC(C)=O)[C@H](O)[C@@]2(C)O1	40.2	-13.5	·	66.4*	-27.8	5.5
CC1=NN(S(=O)(=O)c2ccc(C)cc2)C(=O)c2ccccc2O1	6.8	4.0	-8.6	2.9	14.4	6.7
O=[N+]([O-])c1ccc(S(=O)(=O)c2ccccc2)nc1	92.8*	25.4	·	-47.7	-75.6	31.7
COc1ccc(S(=O)(=O)N2CCCCC2)cc1NC(=O)c1ccc(OC)c(OC)c1	8.0	-5.3	0.8	·	26.5	-5.9
CC(=O)Nc1ccc(NC2=C/C(=N/S(=O)(=O)c3cccs3)c3ccccc3C2=O)cc1	96.3*	18.1	·	82.6*	-17.0	-11.1
COc1ccc(C(C(=O)NC2CCCCC2)N(C(=O)CCl)c2cccc(Cl)c2)cc1 (stereo not drawn)	92.0*	·	·	-74.3	·	·
COC(=O)c1sccc1N/N=C/c1ccc(OC)c(OC)c1OC	-68.4	-29.2	·	-140.1	-40.6	-57.2
Cc1ccc2cc3c(N)c(C(=O)N4CC(=O)Nc5ccccc54)sc3nc2c1	·	-11.7	·	82.1*	-25.9	·
Cc1cc(SCC(=O)N/N=C/c2ccc(O)cc2O)nc2ccccc12	91.8*	7.3	-9.0	?	-55.6	16.3
CCc1ccc(Nc2n[n+](-c3ccccc3)c(-c3c(Cl)cccc3Cl)s2)cc1	91.8*	25.6	·	9.6	-3.6	7.0
CN(C)CCNc1ccc(CO)c2sc3ccc(O)cc3c(=O)c12	18.7	·	112.1	·	·	76.7*
CCCCn1c(=N)n(CC(=O)c2ccc(Br)s2)c2ccccc21	58.4	12.2	70.0*	-13.0	-11.6	8.3
O=C1C(=C(c2ccccc2)N2CCOCC2)Cc2ccccc21	97.6*	·	84.0	·	·	·
Cc1nc(NCc2ccc(S(N)(=O)=O)cc2)c2c(C)c(C)sc2n1	36.1	-0.3	·	17.1	-4.1	8.1
O=C(Nc1nccs1)c1sc2cc(Cl)ccc2c1Cl	-67.4	-93.3	-8.6	-115.2	-86.5	-62.1
C=C1C(=O)OC2CC1C(OC(C)=O)CC(C)=CCCC(C)=CCCC2(C)O (stereo not drawn)	94.4*	·	·	·	·	·
CCCc1n[nH]c2c1/C(=N/O)CC(c1ccccc1)C2 (stereo not drawn)	14.8	-8.7	·	69.4*	7.5	-6.5
Cc1ccc(N2C(=O)CC2(C#N)c2ccc(OCc3ccccc3)cc2)cc1 (stereo not drawn)	-3.5	2.1	·	-33.4	12.1	3.1
